This is an account of results in PubChem BioAssay AID602162 (NMMLSC, 2011).

The structures appear in SMILES notation. Screen size: about 360,000 compounds; about 690 (0.19%) were called active. The sample holds actives, similar compounds and a random draw of the others, so the mix is not that of the screen.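 The calls were made as follows: active = fluorescence ratio to DMSO below 75%, the collection mean minus 3 SD; inconclusive = too few cells collected in the well; inactive = the rest.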

The target in the assay is ATP-binding cassette sub-family B member 6 (Homo sapiens) (UniProt Q9NP58). As to the kind of experiment: ABCB6 transporter inhibitors, primary screen, K562-ABCB6 cells, flow cytometry, MLPCN library (AID 602162).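 Also: signal is porphyrin accumulated inside mitochondria; 100% equals median channel fluorescence of DMSO control wells; lower ratio means ABCB6 inhibition with less porphyrin fluorescence.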 Particulars: K562-ABCB6 porphyrin accumulation, 1 h, at 10 µM, stronger effect = lower value. On the technique in general: In flow cytometry, cells or beads pass a laser one at a time.
Sequence of ATP-binding cassette sub-family B member 6 (Homo sapiens) (Q9NP58 whole entry, looked up): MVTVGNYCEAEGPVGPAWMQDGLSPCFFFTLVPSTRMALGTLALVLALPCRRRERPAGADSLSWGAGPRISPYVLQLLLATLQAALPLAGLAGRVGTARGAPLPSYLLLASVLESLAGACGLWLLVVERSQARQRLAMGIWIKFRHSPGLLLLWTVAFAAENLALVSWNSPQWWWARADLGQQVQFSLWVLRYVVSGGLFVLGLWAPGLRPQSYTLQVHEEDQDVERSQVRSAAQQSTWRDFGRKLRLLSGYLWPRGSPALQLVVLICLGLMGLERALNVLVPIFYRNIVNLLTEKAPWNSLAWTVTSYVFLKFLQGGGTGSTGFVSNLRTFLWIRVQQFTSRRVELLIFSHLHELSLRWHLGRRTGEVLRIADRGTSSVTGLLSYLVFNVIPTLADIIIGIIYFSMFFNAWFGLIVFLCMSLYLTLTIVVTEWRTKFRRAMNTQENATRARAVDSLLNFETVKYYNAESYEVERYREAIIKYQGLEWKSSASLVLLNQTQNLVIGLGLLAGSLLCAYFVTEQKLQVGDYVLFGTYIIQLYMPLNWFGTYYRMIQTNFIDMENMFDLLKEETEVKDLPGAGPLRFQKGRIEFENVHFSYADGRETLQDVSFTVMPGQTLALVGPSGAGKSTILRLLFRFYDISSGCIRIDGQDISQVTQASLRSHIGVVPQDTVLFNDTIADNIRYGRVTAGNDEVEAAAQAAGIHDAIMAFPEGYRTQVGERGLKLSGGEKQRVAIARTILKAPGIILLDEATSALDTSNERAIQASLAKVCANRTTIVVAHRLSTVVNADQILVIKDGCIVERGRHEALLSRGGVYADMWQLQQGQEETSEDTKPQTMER
As to `O=C1C=C(c2cccc(Br)c2)C[C@@H](c2ccc(F)cc2)C1`, the fluorescence ratio to DMSO is 101% (inactive).
The same measure for `Fc1ccccc1OCCSc1nc2ccccc2o1`: 89% (inactive); for `CCOc1ccc(NC(=O)CC2NCCNC2=O)cc1` (centres undefined): 73% (active); for `O=S(=O)(NCCS(=O)(=O)N1CCN(c2ccccc2)CC1)c1ccc(F)cc1`: 95% (inactive).
Take `CSC1=NN(c2ccccc2)CN(c2ccccc2)N1C`: the fluorescence ratio to DMSO was 98% (inactive).
The same measure for `Cc1nn(-c2ccccc2)c2[nH]c(C(F)(F)F)cc(=O)c12`: 87% (inactive); for `O=C(CSc1nc2ncccc2[nH]1)Nc1ccc2c(c1)OCCO2`: 103% (inactive).
As to `CC(C(=O)Nc1ccccc1-c1ccccc1)N1CCOCC1` (centres undefined), the fluorescence ratio to DMSO was 104% (inactive).
For `C=CCn1c(SCC(=O)NCc2ccccc2)nnc1-c1cc(Br)ccc1O` the value was 53% (active); for `O=C(NCc1cccs1)C(=O)NCC1OCCCN1S(=O)(=O)c1ccc(F)cc1` (centres undefined), 103% (inactive); for `COC(=O)c1ccc2nc(C3CCCCC3)c(Cc3cccc(F)c3)n2c1`, 107% (inactive).
For `Cc1ccc(CN(C(=O)c2sc3ccccc3c2Cl)C2CCS(=O)(=O)C2)cc1` (centres undefined), the fluorescence ratio to DMSO is 95% (inactive).
The same measure for `Cc1ccccc1OCC(=O)Nc1nnc(S(=O)(=O)N2CCCC2)s1`: 56% (active); for `CC(C)(C)n1cnnc1Sc1ccc([N+](=O)[O-])cn1`: 101% (inactive); for `CC1CCN(C(NC(=O)c2ccco2)C(=O)c2ccccc2)CC1` (centres undefined): 99% (inactive).
The same measure for `COCCNc1cc(-c2ccccc2)nc2cc(-c3cccc(F)c3)nn12`: 97% (inactive); for `CS(=O)(=O)N(CC(=O)N1CCN(c2ccc(F)cc2)CC1)C1CCCCC1`: 94% (inactive); for `Cc1ncn2cc(-c3ccc(Cl)cc3Cl)[nH]c(=O)c12`: 96% (inactive).
For `COc1ccc(CCNS(=O)(=O)c2ccc(Cl)s2)cc1OC` the value was 88% (inactive); for `COC(=O)CNC(=O)c1cc(-c2ccncc2)nc2ccccc12`, 70% (active).
Take `O=C(NCCS(=O)(=O)N1CCN(c2ccccc2)CC1)c1ccco1`: the fluorescence ratio to DMSO was 98% (inactive).
For `CN(CC(=O)Nc1cccc(F)c1)C(=O)C1CSC2(C)CCC(=O)N12` (centres undefined) the value was 96% (inactive).
The same measure for `C[C@]12CCC(=O)C=C1C=CC1C2CC[C@@]2(C)C1CC[C@@]21CCC(=O)O1` (some centres undefined): 98% (inactive).
For `O=c1ccc2cc(S(=O)(=O)N3CCN(c4ccccc4)CC3)ccc2o1` the value was 98% (inactive); for `COc1ccccc1NC(=O)c1ccc(N2CC3CC(C2)c2cccc(=O)n2C3)c(NC(=O)c2cccnc2)c1` (centres undefined), 100% (inactive).
Consider `Cc1ccc2nc3c(cc(C(=O)NCCc4ccccc4)c(=N)n3CC3CCCO3)c(=O)n2c1` (centres undefined), for which the fluorescence ratio to DMSO is 66% (active).
For `Cn1ncc2c(Nc3cccc4ccccc34)ncnc21` the value was 85% (inactive); for `CCn1ccnc1CNC(=O)CC1C(=O)NCCN1Cc1ccc(F)cc1Cl` (centres undefined), 92% (inactive); for `N#Cc1cccc(NC(=O)C2CCCN(C(=O)c3ccc(Cl)cc3)C2)c1` (centres undefined), 104% (inactive).
For the molecule `O=C(CN1C(=O)NC2(CCCC2)C1=O)Nc1ccc(F)c(F)c1F`, the fluorescence ratio to DMSO is 104% (inactive).
For `Cc1c(C(=O)NC(=S)NCc2cccnc2)oc2ccccc12` the value was 99% (inactive).
For `CCCOC(=O)C1=C(C)NC2=C(C(=O)C(C(=O)OC)C(C)C2)C1c1ccc(N(C)C)cc1` (centres undefined) the value was 72% (active); for `CCC(=O)Nc1cccc(NC(=O)CSc2nnc(-c3ccc(NS(C)(=O)=O)cc3)n2C)c1`, 103% (inactive).
For `CCOc1ccc(CCNC(=O)COC(=O)c2ccc(C)c(S(=O)(=O)N3CCOCC3)c2)cc1OCC` the value was 101% (inactive); for `Cc1ccc(CCNC(=O)c2ccc3nc4ccccc4c(=O)n3c2)cc1`, 100% (inactive); for `Cc1cccc(C)c1NC(=O)Nc1ccccc1-n1ccnc1`, 96% (inactive).
Regarding `CCC(=O)N1c2ccccc2NC2=C(C(=O)CCC2)C1c1ccco1` (centres undefined), the fluorescence ratio to DMSO was 101% (inactive).
For `CC(C(=O)Nc1ccc(F)c(F)c1F)N1CCCCCC1` (centres undefined) the value was 74% (active).
For `C=CCN1CC(C)/C(=N\O)CC1C` (centres undefined) the value was 88% (inactive); for `COc1ccc(CCNC(=O)CN(c2ccccc2)S(C)(=O)=O)cc1OC`, 95% (inactive); for `CCOC(=O)C1=C(C)NC2=C(C(=O)CC(C)(C)C2)C1c1ccsc1` (centres undefined), 100% (inactive).
Take `O=S1(=O)CC(N2CCN(Cc3ccccc3F)CC2)CN1Cc1cn(Cc2cccc(C(F)(F)F)c2)nn1` (centres undefined): the fluorescence ratio to DMSO was 96% (inactive).
As for `O=C(Nc1ccccc1C(=O)N1CCCCCC1)c1ccccc1Cl`, the fluorescence ratio to DMSO was 99% (inactive).
The same measure for `CCC(C)NC(=O)CN(C1CCCCC1)S(C)(=O)=O` (centres undefined): 98% (inactive).
The same measure for `CCOC(=O)Cc1csc(NC(=O)CN(C)S(=O)(=O)c2ccc3c(c2)CCC(=O)N3)n1`: 98% (inactive); for `ON=C1/C(=N\O)CC2(C/C1=N/O)OCCO2`: 103% (inactive); for `CCOc1cc(/C=C2/N=C(c3ccc(C(C)(C)C)cc3)OC2=O)cc(Cl)c1OS(C)(=O)=O`: 102% (inactive).
`CC(=O)c1cccc(NC(=O)CN2C(=O)c3cccnc3Oc3ccc(Cl)cc32)c1`: the fluorescence ratio to DMSO was 114% (inactive).
For `Cc1cccc(C(=O)Nc2ccc(Oc3cnccn3)cc2)c1` the value was 98% (inactive); for `O=C1CCCC2=C1C(c1cccs1)n1nc(SCc3ccccc3)nc1N2` (centres undefined), 55% (active).
For `CCN(CC(=O)Nc1ccc(NC(C)=O)cc1)C(=O)C1CC(=O)N(c2ccc3c(c2)OCCO3)C1` (centres undefined) the value was 91% (inactive); for `CCCn1c(O)c(CN2CCCC(C)C2)c(C)c(C#N)c1=O` (centres undefined), 96% (inactive); for `OCCC1CN(Cc2ccc(Oc3ncccn3)cc2)CCN1CCc1ccccc1` (centres undefined), 101% (inactive).
The same measure for `CC1CCCC(NC(=O)c2cc(-c3ccncc3)nc3ccccc23)C1C` (centres undefined): 96% (inactive).
Consider `Cc1ccc(SCC(=O)Nc2nncs2)cc1`, for which the fluorescence ratio to DMSO was 99% (inactive).
The same measure for `COc1cc2[nH]c(=S)n(Cc3ccc(C)o3)c(=O)c2cc1OC`: 100% (inactive).
For `COc1ccccc1N1CCN(C(=O)c2cc(=O)c3cc(C)cc(C)c3o2)CC1` the value was 101% (inactive); for `CCS(=O)(=O)N1CCC(N2CCN(c3ccccc3)CC2)CC1`, 70% (active).
The same measure for `CCOC(=O)[C@]12CCC=C1N(Cc1ccco1)C(=O)[C@H](CC(=O)NCc1cccc(C(F)(F)F)c1)C2`: 107% (inactive).
For the molecule `CCCOP(=O)(c1ccc(N(C)C)cc1)C(O)c1cc(OC)c(OC)c(OC)c1` (centres undefined), the fluorescence ratio to DMSO was 94% (inactive).
The same measure for `Cc1cc(C)cc(NC(=O)NCc2ccccn2)c1`: 58% (active); for `O=C(CSc1nncs1)NC1CCCc2ccccc21` (centres undefined): 104% (inactive).
With `CCCNS(=O)(=O)c1ccc2c(c1)CCCN2C(C)=O`, the fluorescence ratio to DMSO was 75% (inactive).
The same measure for `CCc1ccccc1OCC(=O)Nc1ccc(C)c(S(=O)(=O)N2CCCCCC2)c1`: 90% (inactive); for `COc1ccc(-c2cnc(SCCNC(=O)c3ccc4c(c3)OCO4)[nH]2)cc1`: 98% (inactive); for `CCC(c1nnnn1-c1ccc2c(c1)OCCO2)N1CCN(c2ccc(C(F)(F)F)cn2)CC1` (centres undefined): 99% (inactive).
For `CC1(C)Cc2c(C#N)c(SCc3nc4ccccc4[nH]3)nc(N3CCOCC3)c2CO1` the value was 74% (active); for `C=Cn1cc[n+](CC(=O)c2ccc(OC)c(OC)c2)c1`, 97% (inactive); for `CC12CCCCC1=CC(=O)CC2` (centres undefined), 101% (inactive).
The same measure for `COc1ccc(C(=O)OCC(=O)c2ccc(Cl)s2)c(OC)c1OC`: 101% (inactive); for `CC1(C(=O)NS(=O)(=O)c2ccc3ccccc3c2)CCN1C(=O)C1(c2ccc(Cl)cc2)CCC1` (centres undefined): 102% (inactive).
Take `O=C(CC(c1ccccc1)c1cc(Cl)ccc1O)NCCN1CCOCC1` (centres undefined): the fluorescence ratio to DMSO is 91% (inactive).
Consider `COc1c(O)ccc2c1CN1CCc3cc4c(cc3C1C2)OCO4` (centres undefined), for which the fluorescence ratio to DMSO is 102% (inactive).
For `COc1cc2c(cc1OC)C(c1cccc([N+](=O)[O-])c1)=NCC2` the value was 100% (inactive); for `CCOC(=O)C1CSC(CC(=O)Nc2ccc(OCC)cc2)C(=O)N1` (centres undefined), 95% (inactive); for `Cc1cc(C(=O)CSc2nc(N)cc(=O)[nH]2)c(C)n1-c1cccc(F)c1`, 72% (active).
The same measure for `O=C1COc2ccc(S(=O)(=O)NCCc3ccc(Cl)cc3)cc2N1`: 93% (inactive); for `Cc1cccc(C(=O)NCc2nnc(SC(C)C(=O)Nc3nnc(C)s3)n2C)c1` (centres undefined): 101% (inactive); for `O=C(Nc1cc(=O)[nH]c2ncnn12)c1ccccc1Cl`: 101% (inactive).
On to `C=CCc1cccc(/C=N/NC(=O)COc2ccc(-n3cnnn3)cc2)c1O`, for which the fluorescence ratio to DMSO was 93% (inactive).
Turning to `COc1ccc(/C=C(\NC(=O)c2ccc(OCC(C)C)cc2)C(=O)OCc2ccco2)cc1`, the fluorescence ratio to DMSO was 100% (inactive).
The same measure for `CC(C)[C@H](NC(=O)Nc1ccc(S(N)(=O)=O)cc1)C(=O)O`: 107% (inactive); for `O=C(CSc1nnc(SCc2ccc(Cl)cc2)s1)N/N=C/c1ccccc1Cl`: 115% (inactive); for `COc1ccc(-c2c(NC(=O)c3ccco3)oc3ccc(Cl)cc3c2=O)cc1`: 97% (inactive).
For `O=S(=O)(c1ccc(F)cc1)n1ccc(-c2cnc(-c3ccccc3)s2)n1` the value was 91% (inactive); for `CCn1c(SCC(=O)Nc2ccc3c(c2)OCCO3)nnc1C(C)C`, 88% (inactive).
Regarding `CCCCN(C(=O)CSCC(=O)Nc1ccc(OC)cc1)c1c(N)n(CCC)c(=O)[nH]c1=O`, the fluorescence ratio to DMSO was 99% (inactive).
Turning to `Cc1ccc(S(=O)(=O)N(CC(=O)N2CCc3ccccc3C2)c2cccc(Cl)c2)cc1`, the fluorescence ratio to DMSO is 90% (inactive).
For `O=C(COc1ccc(-n2cnnn2)cc1)Nc1ccccc1Cl` the value was 73% (active); for `CCOc1ccc(S(=O)(=O)NCCC(=O)N2CCCCCCC2)cc1`, 98% (inactive); for `Cn1ccnc1SCC(=O)Nc1ccc2c(c1)OCCO2`, 101% (inactive).
The same measure for `O=C(c1cccc(S(=O)(=O)N2CCCC2)c1)N(Cc1ccco1)C1CCS(=O)(=O)C1` (centres undefined): 97% (inactive).
For `CC(C)C[C@H](NC(=O)[C@@H]1O[C@H]1C(=O)O)C(=O)NCCCCN=C(N)N` the value was 94% (inactive); for `COc1ccc(S(=O)(=O)N2CCOCC2)cc1NC(=O)CSc1ncnc2ccccc12`, 92% (inactive).
